Activity calls are given as the source filed them. The calls were made as follows: active = hit-call score of the fitted dose curve at least 0.9, where 1 is the maximum; inactive = score below 0.9.
These compounds were tested against Hypoxia-inducible factor 1-alpha (Homo sapiens) (UniProt Q16665) (assay: ATG_HIF1a_CIS: Attagene CIS-FACTORIAL HepG2 Assay for human Hypoxia Inducible Factor 1 (HIF1A) (AID 2282951)). Details: HepG2 Attagene cis-factorial HIF1a reporter transcription; actives raise or lower the signal.
Chain of Hypoxia-inducible factor 1-alpha (Homo sapiens) (Q16665 whole entry, looked up): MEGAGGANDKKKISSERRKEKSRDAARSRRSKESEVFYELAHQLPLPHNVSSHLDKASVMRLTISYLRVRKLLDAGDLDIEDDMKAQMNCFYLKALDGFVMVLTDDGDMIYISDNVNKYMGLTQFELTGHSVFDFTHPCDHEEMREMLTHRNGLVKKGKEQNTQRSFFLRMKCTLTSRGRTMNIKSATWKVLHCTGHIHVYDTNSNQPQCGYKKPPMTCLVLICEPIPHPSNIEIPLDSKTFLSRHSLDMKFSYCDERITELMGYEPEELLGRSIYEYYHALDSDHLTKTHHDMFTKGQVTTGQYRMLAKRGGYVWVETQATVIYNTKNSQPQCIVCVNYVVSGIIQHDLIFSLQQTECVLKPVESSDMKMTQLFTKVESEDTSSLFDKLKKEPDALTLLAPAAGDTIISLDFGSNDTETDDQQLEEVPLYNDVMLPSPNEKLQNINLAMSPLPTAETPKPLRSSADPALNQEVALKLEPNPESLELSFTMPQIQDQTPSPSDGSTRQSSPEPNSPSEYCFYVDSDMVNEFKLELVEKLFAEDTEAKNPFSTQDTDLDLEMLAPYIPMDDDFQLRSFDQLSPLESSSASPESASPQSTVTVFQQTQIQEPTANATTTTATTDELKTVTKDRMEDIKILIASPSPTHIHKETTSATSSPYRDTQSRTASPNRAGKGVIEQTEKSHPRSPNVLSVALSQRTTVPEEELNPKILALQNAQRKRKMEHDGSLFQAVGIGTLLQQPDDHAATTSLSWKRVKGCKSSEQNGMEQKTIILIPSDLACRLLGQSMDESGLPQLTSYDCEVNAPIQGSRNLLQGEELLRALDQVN
Procedure: ATG_CIS is a cell-based, multiplexed-readout assay that uses HepG2, a human liver cell line, with measurements taken at 24 hours after chemical dosing in a 24-well plate.ATG_HIF1a_CIS is one of 52 assay component(s) measured or calculated from the ATG_CIS assay. It is designed to make measurements of mRNA induction, a form of inducible reporter, as detected with fluorescence intensity signals by Reverse transcription polymerase chain reaction (RT-PCR) and Capillary electrophoresis technology.Data from the assay component ATG_HIF1a_CIS was analyzed into 1 assay endpoint. This assay endpoint, ATG_HIF1a_CIS, was analyzed with bidirectional fitting relative to DMSO as the negative control and baseline of activity. Using a type of inducible reporter, measures of mRNA for gain or loss-of-signal activity can be used to understand the reporter gene at the transcription factor-level as they relate to the gene HIF1A. Furthermore, this assay endpoint can be referred to as a primary readout, because this assay has produced multiple assay endpoints where this one serves a reporter gene function. To generalize the intended target to other relatable targets, this assay endpoint is annotated to the dna binding intended target family, where the subfamily is basic helix-loop-helix protein.
Human liver HepG2 cells are transiently transfected with multiple reporter transcription units (MRTUs) in 6-well plates using FuGene 6 reagent (Roche; 3 ml FuGene/1 mg DNA). The MRTU constructs are regulated by a cis-regulating element (promoter). […] A major difference between the CIS and TRANS system is that in CIS activities of endogenous TFs are measured, whereas the TRANS assay evaluates changes in activities of exogenous, chimeric NR-Gal4 proteins. […] At the end of 24 hour incubation, total RNA was isolated using TriZol reagent (Invitrogen). The isolated RNA is then reverse-transcribed using oligo(dT) primer and Mo-MLV reverse transcriptase (Invitrogen) with DNAse I (Ambion) treatment for 30 min. The one-tenth of the produced cDNA was amplified by PCR using Taq DNA polymerase (Invitrogen) and two reporter sequence-specific primers. The PCR products were fluorescently labeled by primer extension with 6-arboxyfluorescein (6-FAM) 5'-labeled reporter sequence-specific primer (2 min at 95 C, 20 s at 68 C and 10 min at 72 C) and these products were digested with 5U of HpaI (New England Biolabs) for 2h at 37 C. The fragments were purified using Qiaquick PCR columns (Qiagen), analyzed on an ABI 3130xL genetic analyzer (Applied Biosystems) with peak positions identified by using a set of X-rhodamine (ROX)-labeled MapMarker1000 molecular weight standards (BioVentures). The raw capillary electrophoresis data was processed using Attagraph software (Attagene).

Compound	outcome	AC50
CC(C)c1ccccc1N	inactive	–
CCCCCCCOC(=O)c1ccccc1C(=O)OCCCCCCC	inactive	–
Nc1ccc([N+](=O)[O-])cc1O	–	31 µM (active)
O[Si](c1ccccc1)(c1ccccc1)c1ccccc1	inactive	–
O=C(O)C(F)(F)C(F)(F)C(F)(F)F	inactive	–
CCCCCCCCC(F)(F)C(F)(F)C(F)(F)C(F)(F)C(F)(F)C(F)(F)F	inactive	–
O=S(=O)(OCCOC(F)(F)F)C(F)(F)F	inactive	–
CC(=O)Nc1ccc(N=Nc2cc(C)ccc2O)cc1	inactive	–
FC(F)(I)C(F)(F)C(F)(F)C(F)(F)I	inactive	–
C=C(C)C(=O)OCC(F)(F)C(F)(F)C(F)(F)F	inactive	–
CCCCCCOC(=O)c1ccccc1O	inactive	–
FC1CC(F)(F)C(F)(F)C1(F)F (stereo not given)	inactive	–
CS(C)(=O)=O	inactive	–
CC/C=C\CCOC(=O)c1ccccc1	inactive	–
CCO[Si](CCC(F)(F)C(F)(F)C(F)(F)C(F)(F)C(F)(F)C(F)(F)F)(OCC)OCC	inactive	–
OCCCC(F)(F)C(F)(F)C(F)(F)F	inactive	–
CCc1c(Br)c(Br)c(Br)c(Br)c1Br	inactive	–
O=S(=O)(O)C(F)(F)C(F)(F)C(F)(F)C(F)(F)C(F)(F)C(F)(F)C(F)(F)F	inactive	–
CC(C)=CCCC(C)CCOC(=O)C(C)C (stereo not given)	inactive	–
C=CC(=O)OCC(F)(F)C(F)(F)C(F)(F)C(F)(F)C(F)(F)C(F)(F)C(F)(F)F	inactive	–

Compound	outcome	AC50
CC(C)(C)C(=O)CC(=O)C(F)(F)C(F)(F)C(F)(F)F	inactive	–
CCCCOc1ccc(N)cc1	inactive	–
CN(C)Cc1ccccc1O	inactive	–
CO[Si](OC)(c1ccccc1)c1ccccc1	inactive	–
FC(F)(F)C(F)(F)C(F)(F)C(F)(F)C(F)(F)C(F)(F)C(F)(F)I	inactive	–
CC(CCl)OP(=O)(OC(C)CCl)OC(C)CCl (stereo not given)	inactive	–
FC(F)(F)C(F)(F)C(F)(F)C(F)(F)C(F)(F)C(F)(F)CCS	inactive	–
CC/C=C\CCOC(C)=O	inactive	–
Cc1ccc(S(=O)(=O)NCl)cc1	inactive	–
Cc1cccc(N(C)C)c1	inactive	–
N=C(N)C(F)(F)C(F)(F)C(F)(F)C(F)(F)C(F)(F)C(F)(F)C(F)(F)F	–	242 µM (active)
CCCCCCCCCCCCCCCC[N+](C)(C)Cc1ccccc1	inactive	–
OCC(F)(F)C(F)(F)C(F)(F)C(F)(F)C(F)(F)C(F)(F)F	inactive	–
O=C(O)C(F)(F)C(F)(F)C(F)(F)C(F)(F)C(F)(F)C(F)(F)C(F)(F)C(F)(F)C(F)(F)C(F)F	inactive	–
CCCCCCS	inactive	–
FC(F)(F)C(F)(F)C(F)(F)CI	inactive	–
CCCCNc1ccccc1	inactive	–
COC(=O)CCC(F)(F)C(F)(F)C(F)(F)C(F)(F)F	inactive	–
OCC(F)(F)C(F)(F)C(F)(F)F	inactive	–
FC(F)(F)C(F)(F)C(F)(F)C(F)(F)C(F)(F)C(F)(F)C(F)(F)C(F)(F)F	inactive	–

Reference: PubChem BioAssay (EPA / NIEHS)
